The supplement of paper PMC11732987, “Enantioselective OTUD7B fragment discovery through chemoproteomics screening and high-throughput optimisation” (Communications Chemistry, 2025)

Experiments:
Experiment in all cases: log2 ratio of Biotin-Ahx-Ub-VS probe labelling (fragment/DMSO); higher = less target engagement (more negative = stronger competition), active = hit call of the paper (q ≤ 0.05, log2 ratio ≤ -1)
Conditions in all cases: compound concentration: 200 uM; treatment time: 3 h
USP34 = USP34 (UniProt Q70CQ2)
Sequence of USP34 (Q70CQ2 whole entry, the tested form may be a part): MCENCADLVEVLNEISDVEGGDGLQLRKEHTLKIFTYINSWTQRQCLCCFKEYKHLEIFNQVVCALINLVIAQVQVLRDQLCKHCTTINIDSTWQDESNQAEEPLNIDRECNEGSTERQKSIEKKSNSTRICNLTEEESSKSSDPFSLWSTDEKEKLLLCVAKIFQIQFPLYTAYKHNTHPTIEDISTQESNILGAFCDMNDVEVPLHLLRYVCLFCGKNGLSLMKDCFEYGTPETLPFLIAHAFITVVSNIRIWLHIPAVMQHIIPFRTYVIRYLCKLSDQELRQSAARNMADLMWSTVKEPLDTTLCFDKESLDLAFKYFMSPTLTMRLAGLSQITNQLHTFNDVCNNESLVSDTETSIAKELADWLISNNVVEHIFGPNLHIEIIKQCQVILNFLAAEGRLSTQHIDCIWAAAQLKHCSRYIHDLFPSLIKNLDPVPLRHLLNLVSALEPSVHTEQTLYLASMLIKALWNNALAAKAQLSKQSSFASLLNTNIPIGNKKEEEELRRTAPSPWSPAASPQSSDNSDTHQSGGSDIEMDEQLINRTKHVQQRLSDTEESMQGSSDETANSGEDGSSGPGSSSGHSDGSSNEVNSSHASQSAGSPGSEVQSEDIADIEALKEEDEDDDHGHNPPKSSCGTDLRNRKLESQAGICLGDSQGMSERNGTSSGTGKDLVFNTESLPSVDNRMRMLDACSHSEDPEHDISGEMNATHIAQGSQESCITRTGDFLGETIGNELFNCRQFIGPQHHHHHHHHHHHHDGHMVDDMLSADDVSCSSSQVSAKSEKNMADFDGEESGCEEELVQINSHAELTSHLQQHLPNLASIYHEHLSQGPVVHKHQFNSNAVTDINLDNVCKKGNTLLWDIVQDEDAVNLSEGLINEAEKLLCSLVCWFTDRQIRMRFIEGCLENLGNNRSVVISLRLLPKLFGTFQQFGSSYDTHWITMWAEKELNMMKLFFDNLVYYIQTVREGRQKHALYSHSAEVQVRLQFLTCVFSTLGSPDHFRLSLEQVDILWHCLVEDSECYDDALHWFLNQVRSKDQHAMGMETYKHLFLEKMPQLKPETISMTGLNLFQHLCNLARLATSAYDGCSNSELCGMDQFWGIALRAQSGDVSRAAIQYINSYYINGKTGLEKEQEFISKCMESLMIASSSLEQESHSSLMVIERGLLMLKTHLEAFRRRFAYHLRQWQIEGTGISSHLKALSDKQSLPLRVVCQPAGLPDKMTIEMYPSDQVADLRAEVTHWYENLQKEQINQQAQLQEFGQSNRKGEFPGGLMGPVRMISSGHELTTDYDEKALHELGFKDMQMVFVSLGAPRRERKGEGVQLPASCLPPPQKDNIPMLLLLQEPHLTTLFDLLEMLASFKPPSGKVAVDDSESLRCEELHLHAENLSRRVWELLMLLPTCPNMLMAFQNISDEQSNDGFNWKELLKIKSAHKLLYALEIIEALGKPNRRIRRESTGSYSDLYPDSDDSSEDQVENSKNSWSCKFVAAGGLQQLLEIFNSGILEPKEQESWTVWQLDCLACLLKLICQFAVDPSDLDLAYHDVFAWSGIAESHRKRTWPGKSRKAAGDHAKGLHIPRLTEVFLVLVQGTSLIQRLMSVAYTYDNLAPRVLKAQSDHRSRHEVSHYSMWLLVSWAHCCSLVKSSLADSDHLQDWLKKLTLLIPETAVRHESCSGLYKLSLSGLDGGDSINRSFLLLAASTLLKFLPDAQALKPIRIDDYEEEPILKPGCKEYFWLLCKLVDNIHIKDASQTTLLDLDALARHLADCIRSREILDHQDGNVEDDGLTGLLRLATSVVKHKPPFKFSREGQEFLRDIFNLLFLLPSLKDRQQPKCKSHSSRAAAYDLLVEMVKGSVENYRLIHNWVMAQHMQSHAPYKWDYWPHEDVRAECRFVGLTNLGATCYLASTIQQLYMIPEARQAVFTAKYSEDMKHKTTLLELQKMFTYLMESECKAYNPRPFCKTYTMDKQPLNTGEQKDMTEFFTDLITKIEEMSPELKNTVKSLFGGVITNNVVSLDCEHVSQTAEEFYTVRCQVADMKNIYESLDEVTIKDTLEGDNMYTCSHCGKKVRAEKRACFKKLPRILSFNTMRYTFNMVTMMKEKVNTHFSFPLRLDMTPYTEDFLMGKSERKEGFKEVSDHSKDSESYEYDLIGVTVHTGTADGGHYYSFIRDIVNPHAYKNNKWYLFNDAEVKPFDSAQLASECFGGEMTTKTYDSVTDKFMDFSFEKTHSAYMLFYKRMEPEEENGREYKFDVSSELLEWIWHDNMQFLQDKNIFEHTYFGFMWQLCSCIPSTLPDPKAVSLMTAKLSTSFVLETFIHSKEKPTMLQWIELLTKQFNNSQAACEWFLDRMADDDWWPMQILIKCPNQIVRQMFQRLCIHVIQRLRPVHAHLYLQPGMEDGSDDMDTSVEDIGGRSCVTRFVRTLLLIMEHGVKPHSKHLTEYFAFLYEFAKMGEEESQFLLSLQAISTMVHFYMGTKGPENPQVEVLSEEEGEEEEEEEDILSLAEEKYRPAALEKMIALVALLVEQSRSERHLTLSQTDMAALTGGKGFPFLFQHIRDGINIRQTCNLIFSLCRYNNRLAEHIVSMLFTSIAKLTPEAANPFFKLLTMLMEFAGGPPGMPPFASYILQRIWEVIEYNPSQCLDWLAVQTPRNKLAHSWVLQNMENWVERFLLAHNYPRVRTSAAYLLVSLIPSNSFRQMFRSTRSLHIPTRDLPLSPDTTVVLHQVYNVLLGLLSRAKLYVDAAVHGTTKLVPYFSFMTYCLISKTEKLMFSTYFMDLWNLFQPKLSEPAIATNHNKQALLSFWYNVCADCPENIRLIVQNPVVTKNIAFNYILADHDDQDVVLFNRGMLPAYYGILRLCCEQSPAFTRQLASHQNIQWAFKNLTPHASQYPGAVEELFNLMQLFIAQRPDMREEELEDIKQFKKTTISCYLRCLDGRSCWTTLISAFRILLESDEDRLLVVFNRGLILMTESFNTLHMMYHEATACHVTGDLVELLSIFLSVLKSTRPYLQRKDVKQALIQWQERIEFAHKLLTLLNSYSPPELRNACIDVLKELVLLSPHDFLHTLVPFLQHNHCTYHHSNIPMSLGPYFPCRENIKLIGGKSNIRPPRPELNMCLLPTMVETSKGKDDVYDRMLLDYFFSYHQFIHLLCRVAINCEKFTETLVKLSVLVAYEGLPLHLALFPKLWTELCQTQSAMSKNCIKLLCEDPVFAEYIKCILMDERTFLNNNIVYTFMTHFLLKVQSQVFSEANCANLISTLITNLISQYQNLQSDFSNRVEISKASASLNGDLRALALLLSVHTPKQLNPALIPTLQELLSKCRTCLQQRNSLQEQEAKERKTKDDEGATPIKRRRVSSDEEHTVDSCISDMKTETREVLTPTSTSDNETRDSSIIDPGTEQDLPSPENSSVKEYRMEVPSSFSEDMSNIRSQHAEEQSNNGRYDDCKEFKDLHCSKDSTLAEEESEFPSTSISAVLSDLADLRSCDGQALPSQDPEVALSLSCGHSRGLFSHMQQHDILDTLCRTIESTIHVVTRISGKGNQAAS
Outline: (§1)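 Labelled DUBs from HEK293T lysate were NeutrAvidin-enriched, digested with LysC and trypsin, and run by diaPASEF LC-MS/MS. Before that, each 495 µg sample in Tris/CHAPS/IGEPAL buffer with protease inhibitors was treated in triplicate with fragment at 200 µM or vehicle for 3 h, then with Biotin-Ahx-Ub-VS at 0.5 µM final for 1 h. Values are average log2 ratios of fragment over vehicle by unpaired t-test, based on global-median-normalised Spectronaut label-free quantities from proteins with ≥2 unique peptides.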

USP36 = target: T1, USP36 (UniProt Q9P275)
T1 sequence (whole entry): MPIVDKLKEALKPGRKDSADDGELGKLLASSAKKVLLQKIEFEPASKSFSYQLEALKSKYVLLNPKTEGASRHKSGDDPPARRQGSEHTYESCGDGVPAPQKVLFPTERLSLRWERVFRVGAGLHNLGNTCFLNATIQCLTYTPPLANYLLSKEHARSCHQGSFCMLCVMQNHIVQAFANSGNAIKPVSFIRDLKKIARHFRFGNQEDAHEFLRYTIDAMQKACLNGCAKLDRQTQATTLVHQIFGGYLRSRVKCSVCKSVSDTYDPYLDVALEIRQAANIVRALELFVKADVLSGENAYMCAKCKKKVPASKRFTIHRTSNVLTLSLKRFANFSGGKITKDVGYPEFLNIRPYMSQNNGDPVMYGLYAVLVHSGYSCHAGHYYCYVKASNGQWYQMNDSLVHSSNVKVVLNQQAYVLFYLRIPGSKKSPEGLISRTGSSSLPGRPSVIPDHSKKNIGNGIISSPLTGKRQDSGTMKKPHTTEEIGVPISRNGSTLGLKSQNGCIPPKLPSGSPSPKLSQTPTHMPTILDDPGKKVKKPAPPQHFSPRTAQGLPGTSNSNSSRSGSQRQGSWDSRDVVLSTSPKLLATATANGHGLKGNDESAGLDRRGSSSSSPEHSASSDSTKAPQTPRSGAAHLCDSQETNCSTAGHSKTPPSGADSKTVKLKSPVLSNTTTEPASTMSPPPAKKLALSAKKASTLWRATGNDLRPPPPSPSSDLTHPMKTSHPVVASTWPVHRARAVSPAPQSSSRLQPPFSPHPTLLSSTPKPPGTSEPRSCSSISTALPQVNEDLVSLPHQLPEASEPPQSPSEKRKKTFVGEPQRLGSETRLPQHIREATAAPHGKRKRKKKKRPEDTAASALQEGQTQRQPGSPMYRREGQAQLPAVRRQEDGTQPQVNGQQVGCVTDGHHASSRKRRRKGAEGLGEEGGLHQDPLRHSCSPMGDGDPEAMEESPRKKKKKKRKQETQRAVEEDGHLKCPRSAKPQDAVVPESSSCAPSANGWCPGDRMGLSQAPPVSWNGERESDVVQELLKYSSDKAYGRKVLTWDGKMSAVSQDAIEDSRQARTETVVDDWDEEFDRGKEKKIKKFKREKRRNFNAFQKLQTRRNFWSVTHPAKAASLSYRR
Outline: as §1

USP38 = target: T2, USP38 (UniProt Q8NB14)
T2 sequence (whole entry): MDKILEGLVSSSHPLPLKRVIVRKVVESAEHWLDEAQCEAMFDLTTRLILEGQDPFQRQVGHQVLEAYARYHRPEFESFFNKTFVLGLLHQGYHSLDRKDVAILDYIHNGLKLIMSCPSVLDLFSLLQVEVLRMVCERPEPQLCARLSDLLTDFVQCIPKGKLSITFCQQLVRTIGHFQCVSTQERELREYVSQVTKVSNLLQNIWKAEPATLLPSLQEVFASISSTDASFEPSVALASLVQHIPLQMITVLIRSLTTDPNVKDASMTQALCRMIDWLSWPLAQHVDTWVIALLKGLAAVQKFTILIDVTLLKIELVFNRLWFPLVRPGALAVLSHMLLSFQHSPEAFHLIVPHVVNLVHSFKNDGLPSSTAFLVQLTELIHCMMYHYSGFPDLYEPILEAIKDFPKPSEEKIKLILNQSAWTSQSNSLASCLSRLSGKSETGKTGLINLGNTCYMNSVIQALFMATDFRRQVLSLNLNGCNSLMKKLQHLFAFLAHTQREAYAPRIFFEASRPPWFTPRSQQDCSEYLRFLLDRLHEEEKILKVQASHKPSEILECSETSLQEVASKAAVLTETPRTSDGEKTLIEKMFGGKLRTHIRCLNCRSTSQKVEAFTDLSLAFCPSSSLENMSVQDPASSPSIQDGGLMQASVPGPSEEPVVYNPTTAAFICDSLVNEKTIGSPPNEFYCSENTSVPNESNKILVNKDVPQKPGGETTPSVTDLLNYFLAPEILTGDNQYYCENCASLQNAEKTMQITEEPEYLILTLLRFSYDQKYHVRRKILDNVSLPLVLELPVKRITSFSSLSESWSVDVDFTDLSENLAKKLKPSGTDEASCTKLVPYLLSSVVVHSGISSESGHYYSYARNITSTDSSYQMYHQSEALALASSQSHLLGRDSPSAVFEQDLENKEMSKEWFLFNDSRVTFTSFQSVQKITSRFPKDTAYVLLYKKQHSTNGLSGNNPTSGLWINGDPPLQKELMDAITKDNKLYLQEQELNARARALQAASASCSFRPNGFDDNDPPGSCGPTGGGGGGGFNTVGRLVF
Outline: as §1

USP39 = target: T3, USP39 (UniProt Q53GS9)
T3 sequence (whole entry): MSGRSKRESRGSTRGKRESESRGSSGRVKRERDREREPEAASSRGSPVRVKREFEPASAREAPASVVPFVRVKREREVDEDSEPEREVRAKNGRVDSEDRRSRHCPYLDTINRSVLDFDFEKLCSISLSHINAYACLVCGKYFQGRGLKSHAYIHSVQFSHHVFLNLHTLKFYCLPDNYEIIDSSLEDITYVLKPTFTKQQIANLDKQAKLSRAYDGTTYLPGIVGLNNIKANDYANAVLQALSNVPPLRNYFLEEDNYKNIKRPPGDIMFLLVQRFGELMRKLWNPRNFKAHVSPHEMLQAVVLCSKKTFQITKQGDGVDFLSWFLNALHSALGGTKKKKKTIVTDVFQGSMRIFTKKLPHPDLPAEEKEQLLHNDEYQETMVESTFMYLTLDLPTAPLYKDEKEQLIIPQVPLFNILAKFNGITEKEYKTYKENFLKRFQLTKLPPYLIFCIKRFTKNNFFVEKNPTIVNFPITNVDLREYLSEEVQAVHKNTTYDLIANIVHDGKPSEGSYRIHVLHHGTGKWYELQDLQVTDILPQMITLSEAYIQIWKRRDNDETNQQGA
Outline: as §1

USP4 = target: T4, USP4 (UniProt Q13107)
T4 sequence (whole entry): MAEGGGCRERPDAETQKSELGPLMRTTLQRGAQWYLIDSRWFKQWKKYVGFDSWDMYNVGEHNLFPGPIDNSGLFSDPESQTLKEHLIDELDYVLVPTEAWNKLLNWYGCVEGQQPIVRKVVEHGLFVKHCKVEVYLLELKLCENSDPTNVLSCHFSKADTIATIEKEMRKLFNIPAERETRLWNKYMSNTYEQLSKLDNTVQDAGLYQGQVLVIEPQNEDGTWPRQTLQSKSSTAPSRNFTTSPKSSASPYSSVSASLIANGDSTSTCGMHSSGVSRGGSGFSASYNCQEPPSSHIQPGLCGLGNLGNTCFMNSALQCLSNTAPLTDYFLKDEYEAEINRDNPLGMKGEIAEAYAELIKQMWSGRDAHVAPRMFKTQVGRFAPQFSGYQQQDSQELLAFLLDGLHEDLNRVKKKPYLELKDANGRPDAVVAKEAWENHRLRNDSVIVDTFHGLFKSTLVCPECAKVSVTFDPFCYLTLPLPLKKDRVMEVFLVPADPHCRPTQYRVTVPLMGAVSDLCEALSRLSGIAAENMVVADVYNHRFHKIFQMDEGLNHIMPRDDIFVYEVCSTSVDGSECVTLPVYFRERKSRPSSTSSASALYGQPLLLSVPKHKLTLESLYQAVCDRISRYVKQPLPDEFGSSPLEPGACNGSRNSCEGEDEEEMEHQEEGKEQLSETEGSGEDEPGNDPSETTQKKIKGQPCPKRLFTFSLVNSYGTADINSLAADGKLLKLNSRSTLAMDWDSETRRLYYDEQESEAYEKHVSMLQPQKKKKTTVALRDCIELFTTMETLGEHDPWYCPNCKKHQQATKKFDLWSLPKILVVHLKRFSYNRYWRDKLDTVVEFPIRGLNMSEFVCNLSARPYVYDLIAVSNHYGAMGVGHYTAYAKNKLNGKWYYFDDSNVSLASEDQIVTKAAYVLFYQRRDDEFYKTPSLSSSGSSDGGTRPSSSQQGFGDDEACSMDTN
Outline: as §1

Measured: log2 ratio of Biotin-Ahx-Ub-VS probe labelling

O=C(CCl)N1CCc2sccc2C1
inactive: USP34 -0.165 | USP36 -0.212 | USP38 -0.305 | USP39 0.0206 | USP4 -0.861
